Assay outcomes (PubChem)
Rows were chosen to be rich in hits. Some 2.9% of all compounds tested hit in one or more screens of this group.
ADAM10 inh – ADAM10 inhibition, QFRET primary screen; O14672; actives 0.62% (n = 370,000); recombinant ADAM10, EDANS/DABCYL FRET peptide cleavage, 3 h; inhibition, % at 7 µM;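 active means inhibition above a per-campaign cutoff equal to the mean of compounds falling between control-based bounds plus 3 SD, cut at about 20% in these data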;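 further: 0% = DMSO wells while the 100% control is not disclosed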
ADAM17 inh – inhibits human ADAM17; actives 0.83% (n = 370,000); P78536; recombinant ADAM17, EDANS/DABCYL FRET peptide cleavage; inhibition, % at 6.95 µM;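 active means inhibition above the mean of compounds lying between control limits plus 3 SD, set per campaign, cut at about 8.5% in these data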;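 further: 0% = DMSO-only wells as the low control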
Target sequence (P78536 215-824 limits assumed): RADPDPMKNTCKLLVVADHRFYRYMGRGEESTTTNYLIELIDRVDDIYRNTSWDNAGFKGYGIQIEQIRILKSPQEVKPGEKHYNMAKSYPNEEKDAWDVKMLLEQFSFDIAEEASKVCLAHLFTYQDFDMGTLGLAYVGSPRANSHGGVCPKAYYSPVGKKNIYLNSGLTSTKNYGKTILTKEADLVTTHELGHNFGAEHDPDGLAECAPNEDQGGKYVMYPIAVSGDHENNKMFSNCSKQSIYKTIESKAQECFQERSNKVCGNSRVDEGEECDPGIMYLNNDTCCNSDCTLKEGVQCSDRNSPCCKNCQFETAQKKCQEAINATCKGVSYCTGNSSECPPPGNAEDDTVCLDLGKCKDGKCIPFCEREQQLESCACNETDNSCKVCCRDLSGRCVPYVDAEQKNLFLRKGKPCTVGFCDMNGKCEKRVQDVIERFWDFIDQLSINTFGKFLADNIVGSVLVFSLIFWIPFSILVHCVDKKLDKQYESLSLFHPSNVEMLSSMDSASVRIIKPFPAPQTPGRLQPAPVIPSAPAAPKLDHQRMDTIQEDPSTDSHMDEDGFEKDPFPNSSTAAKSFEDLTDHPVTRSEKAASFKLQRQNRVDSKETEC
KLK7 zymogen act – activators of human kallikrein-7 zymogen; actives 0.9% (n = 370,000); activation, % at 7 µM; purified proKLK7, EDANS-DABCYL substrate fluorescence; 100% is mature enzyme control, 0% vehicle; P49862;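 active means activation above the mean of all tested compounds plus 3 SD, computed per campaign excluding outliers beyond control limits, cut at about 13% in these data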
PLCg1 inh – inhibitors of human phospholipase C gamma1. P19174. purified PLC-gamma1, fluorogenic substrate, fluorescence. inhibition, % at 12.2 µM. actives 0.84% (n = 370,000). AID 720700; in the data active means inhibition above about 9.5%
PLCb3 inh – blocks human PLC-beta3 enzyme activity. inhibition, % at 12.2 µM. actives 0.18% (n = 370,000). AID 720704. Purified PLC-beta3, fluorogenic substrate, fluorescence. Q01970; in the data active means inhibition above about 11%;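 further: 0% = median of compound wells on plate and 100% = full blocker control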
proKLK7 act conf – proKLK7 activation, confirmation | shares compounds with KLK7 zymogen act | purified proKLK7, EDANS-DABCYL substrate fluorescence; scaled: vehicle 0, mature enzyme 100 | activation, % at 7 µM | actives 68% (n = 3,200) | AID 686949;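 active means activation, as change over the incubation, above the mean of all tested compounds plus 3 SD, cut at about 13% in these data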
EDANS interfere – counter-screen for kallikrein-7 activators: EDANS-DABCYL optical interference | shares compounds with KLK7 zymogen act | EDANS-DABCYL substrate fluorescence interference, no enzyme, 4 h; solvent 0%, active enzyme control 100% | activation, % at 7 µM | actives 80% (n = 3,200) | AID 686952;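 active means activation above the all-compound mean plus 3 SD, ignoring values outside control-based bounds, cut at about 4.8% in these data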;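 further: value is the 4 h activation minus the activation read at time zero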
K7 EDANS ctr – optically interferes with EDANS-DABCYL fluorescence, kallikrein-7 activator counter-screen | shares compounds with KLK7 zymogen act | EDANS-DABCYL peptide fluorescence interference, no enzyme | EC50, µM | actives 20% (n = 250);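 active means compounds that raise the fluorescence signal in this interference counterscreen, with EC50 at or below 10 µM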;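 further: intact quenched peptide substrate alone read at 355 nm excitation and 520 nm emission; signal is fluorescence gain from T0 to T4 after four hours at room temperature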
Numbers without * were called inactive; i = inactive; · = no result shown.

SMILES	ADAM10 inh	ADAM17 inh	KLK7 zymogen act	PLCg1 inh	PLCb3 inh	proKLK7 act conf	EDANS interfere	others
COc1cccc(N2CCN(C(=O)COc3cc(=O)n(C)c4ccccc34)CC2)c1	-8	0	0	1	-2	·	·
COc1ccc(CNC(=O)C[C@H]2C[C@H](C(=O)N(C(C)C)C(C)C)[C@@]3(C)c4[nH]c5cc(-c6ccco6)ccc5c4CCN3C2=O)cc1OC	-296	-83	13*	-470	i	12	10*
COc1ccc(CCNC(=O)Nc2ccc3c(c2)c(=O)n(C)n3Cc2ccc(F)cc2)cc1OC	i	-386	12	-311	-425	·	·
C#CCN(C[C@@H]1[C@@H](OC(=O)NCc2ccco2)[C@@H](OC(=O)NCc2ccco2)Cn2c(=O)ccc(=O)n21)S(=O)(=O)c1ccc(C)cc1	-8	-4	0	-3	-6	·	·
O=C(c1ccc(Cl)c(Cl)c1)N1CCC(=O)N(C(COCc2cccc(C(F)(F)F)c2)Cc2ccccc2)CC1 (stereo not given)	3	5	0	-3	-2	·	·
CCCCn1c(SCC(=O)Nc2ccc(OC)cc2)nc2ccc(N3CCOCC3)cc2c1=O	-140	-33	17*	-482	i	-5	-4
COc1ccc2c(C(=O)NCCCCO)c(-c3ccc(S(C)(=O)=O)cc3)sc2c1	i	i	49*	i	i	65*	82*
Cc1cc(=O)[nH]c(SCC(=O)Nc2cccc(Cl)c2F)n1	3	3	0	4	4	·	·
O=C(c1cccc(Cl)c1)N1CCN(c2ccnc3cc(Cl)ccc23)CC1	2	-2	·	-5	-5	·	·
COC(=O)c1ccc(N2C(c3cc(OC)cc(OC)c3)=Cc3ccc(-c4cccnc4)cc3C2CC(=O)C2CC2)cc1 (stereo not given)	i	-234	62*	i	i	29*	-10	K7 EDANS ctr=>70
O=C(CCCCCn1c(=S)[nH]c2ccc(N3CCOCC3)cc2c1=O)NCc1cccc(Cl)c1	-22	-13	17*	-99	-135	-32	-38
Cc1cccc(-c2cccc3c4c([nH]c23)[C@@H]2C[C@H](N(C)C(=O)NC3CCCCC3)[C@H]([C@H](C)O)CN2CC4)c1	-51	-16	0	-105	-146	·	·
CC(C)C[C@@H]1COc2cc(Br)ccc2S(=O)(=O)N1Cc1cn(CCC2OCCCO2)nn1	-15	-9	0	5	-6	·	·
Nc1ccc2c(c1)[nH]c(=O)c1ccccc12	i	-301	38*	i	i	49*	47*
COCCNC(=O)C1CCCN(C(=O)c2oc3ccccc3c2C)CC1 (stereo not given)	-2	-2	3	-2	1	·	·
CONC(=O)c1ccc(-c2cccc3nccn23)cc1	-123	-29	13*	-246	-317	6	12*
CCc1nnc(NC(=O)c2cc(C)oc2C)s1	3	0	0	1	-3	·	·
CCc1ccccc1NC(=O)CCC(=O)N1CCN(C(C)=O)CC1	-2	-1	0	2	5	·	·
CSc1ccc(-c2cc(=O)c3ccccc3o2)cc1	i	i	66*	i	i	68*	76*
CCc1cccc2cc3c(N)c(C(=O)Nc4ccc(S(=O)(=O)N5CCCC5)cc4)sc3nc12	-45	-7	119*	i	i	62*	57*
CCn1c(=O)c2cc(C(=O)NCCC(C)C)sc2c2ccccc21	-82	-32	-2	-5	-14	·	·
COc1cc2c(cc1OC)CN(CC(=O)Nc1cccc([N+](=O)[O-])c1)CC2	-76	-31	28*	-272	-371	5	2
COc1ccc(Cn2cc(CN3[C@@H](CC(C)C)COc4cccc(F)c4S3(=O)=O)nn2)cc1	-1	-4	0	-2	-1	·	·
CSc1ccc(/C=C/C(=O)c2c(O)cc(C)oc2=O)cc1	-53	-21	14*	-374	-495	-4	-3
O=c1c2cc(N3CCOCC3)ccc2[nH]c(=S)n1CCCN1CCCCC1	-129	-37	121*	i	i	29*	24*	K7 EDANS ctr=>69
CCOC(=O)C(=O)Cc1nc2ccccc2s1	-102	-28	13*	-38	-62	4	5.3*
